Experimental data taken from PubChem BioAssay (NCATS).
Records with an inconclusive call do not appear. Activity calls are given as the source filed them. Unless noted, the call rests on the fitted dose curve; in most records, active means well fitted curve in the direction sought with a large enough effect; inconclusive means small, poorly fitted or top-dose-only effect, or another doubt; inactive means no such curve, though single readings can be large; an effect the other way counts as inactive or inconclusive.

Columns and labels:
[1] = qHTS Validation Assay to Find Inhibitors of Chronic Active B-Cell Receptor Signaling (AID 485345; active means well fitted curve in the direction sought with a large enough effect in the main read-out, with a control signal flat, not every such curve was filed as active;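 further: 0% = untreated basal cells and 100% = 10 µM MG-132 proteasome inhibitor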)
In short: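 Read-out: ratio of filter-corrected green (IkappaBalpha fusion) to red (native) luciferase signal in doxycycline-induced TMD8 cells after 4 h at 37C. Titration spanned 46 uM–3 nM; Data were normalised to basal cells and 10 uM MG-132 wells.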

[2] = target: Beta-2 adrenergic receptor (Homo sapiens) (UniProt P07550); assay: qHTS validation assay of beta-arrestin-biased ligands of beta2-adrenergic receptor (AID 485366); further: 0% is about no effect
Chain of Beta-2 adrenergic receptor (Homo sapiens) (P07550 whole entry, looked up): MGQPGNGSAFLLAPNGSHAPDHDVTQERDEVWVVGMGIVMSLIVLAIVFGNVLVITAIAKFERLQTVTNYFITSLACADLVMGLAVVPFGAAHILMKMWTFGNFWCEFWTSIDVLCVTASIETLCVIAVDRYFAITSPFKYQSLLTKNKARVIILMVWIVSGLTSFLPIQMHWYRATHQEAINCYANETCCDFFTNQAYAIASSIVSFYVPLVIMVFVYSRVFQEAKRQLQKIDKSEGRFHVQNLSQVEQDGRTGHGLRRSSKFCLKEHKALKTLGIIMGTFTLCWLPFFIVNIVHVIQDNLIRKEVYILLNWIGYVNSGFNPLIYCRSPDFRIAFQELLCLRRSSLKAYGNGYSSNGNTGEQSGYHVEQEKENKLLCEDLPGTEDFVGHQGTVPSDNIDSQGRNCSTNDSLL
In short: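 Agonist activity is measured as luciferase luminescence downstream of beta-arrestin recruitment to recombinant beta2-AR in Tango cells. Exposure lasts 18 hr at 37 degrees C, and curves are categorized by r2, response size and activity.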

[3] = Quantitative high throughput screen for delayed death inhibitors of the malarial parasite plastid, 96 hour incubation (AID 488745);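 further: luciferase-expressing P. falciparum in erythrocytes at 2% hematocrit and 0.1% parasitemia; series mostly up to about 29 µM; on the % scale 0 is the no-effect control and ±100 the full control effect; nearly all actives have a fitted effect of over 70% in size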
In short: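 Luciferase-expressing P. falciparum, infected RBCs 2% Hct/0.1% parasitemia (final); 96 h cpd exposure, 37 C, 5% CO2; RPMI 1640 + 0.5% Albumax, bicarbonate, gentamycin. Readout: luminescence loss = growth inhibition.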

[4] = Quantitative high throughput screen for delayed death inhibitors of the malarial parasite plastid, 48 hour incubation (AID 488752); further: on the % scale 0 is the no-effect control and ±100 the full control effect; nearly all actives have a fitted effect of over 65% in size
In short: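 Luciferase-expressing P. falciparum in RBCs, 2% Hct, 0.1% parasitemia final; RPMI 1640 + 0.5% Albumax; 48 h, 37 C, 5% CO2; luminescence readout, signal drop = growth inhibition.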

[5] = target: Thioredoxin reductase 1, cytoplasmic (Rattus norvegicus) (UniProt O89049); assay: qHTS Assay for Substrates of Mammalian Selenoprotein Thioredoxin Reductase 1 (TrxR1) (AID 488772);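 further: series mostly up to about 57 µM; 0% is about no effect; a drop in NADPH fluorescence below the no-compound background marks a TrxR1 substrate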
Chain of Thioredoxin reductase 1, cytoplasmic (Rattus norvegicus) (O89049 whole entry, looked up): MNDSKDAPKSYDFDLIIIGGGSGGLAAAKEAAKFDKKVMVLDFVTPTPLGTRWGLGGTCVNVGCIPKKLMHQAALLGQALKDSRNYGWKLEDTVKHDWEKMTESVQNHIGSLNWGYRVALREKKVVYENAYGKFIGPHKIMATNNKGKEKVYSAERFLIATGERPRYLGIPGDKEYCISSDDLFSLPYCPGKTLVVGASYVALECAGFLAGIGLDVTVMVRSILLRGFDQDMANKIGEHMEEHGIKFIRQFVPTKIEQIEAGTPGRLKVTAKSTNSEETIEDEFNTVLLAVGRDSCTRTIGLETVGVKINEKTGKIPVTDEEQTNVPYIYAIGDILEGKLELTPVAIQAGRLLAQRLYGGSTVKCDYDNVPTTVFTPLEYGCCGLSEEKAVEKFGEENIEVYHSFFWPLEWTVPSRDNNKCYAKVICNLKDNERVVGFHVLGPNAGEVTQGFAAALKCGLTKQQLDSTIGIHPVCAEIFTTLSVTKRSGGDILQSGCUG
In short: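 In this dual-purpose format, potential substrates are identified from the first fluorescence read after selenite addition, not from the 8-minute delta. Rat enzyme is preincubated with NADPH and then with compound at ~22 deg C.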

[6] = target: Thioredoxin reductase 1, cytoplasmic (Rattus norvegicus) (UniProt O89049); assay: qHTS Assay for Inhibitors of Mammalian Selenoprotein Thioredoxin Reductase 1 (TrxR1) (AID 488773); conditions: Potency: inhibition;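 further: drop in NADPH fluorescence over an 8 min run after selenite addition; series mostly up to about 57 µM; on the % scale 0 is the no-effect control and ±100 the full control effect; nearly all actives have a fitted effect of over 40% in size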
In short: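 Inhibition is scored from the loss of NADPH fluorescence between first and last reads of an 8-min kinetic run. Selenite (400 uM) was the substrate, added after 15 min compound preincubation at room temperature.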

[7] = target: Flap endonuclease 1 (Homo sapiens) (UniProt P39748); assay: qHTS Validation Assay for the Inhibitors of Human Flap endonuclease 1 (FEN1) (AID 488816); further: on the % scale 0 is the no-effect control and ±100 the full control effect
Chain of Flap endonuclease 1 (Homo sapiens) (P39748 whole entry, looked up): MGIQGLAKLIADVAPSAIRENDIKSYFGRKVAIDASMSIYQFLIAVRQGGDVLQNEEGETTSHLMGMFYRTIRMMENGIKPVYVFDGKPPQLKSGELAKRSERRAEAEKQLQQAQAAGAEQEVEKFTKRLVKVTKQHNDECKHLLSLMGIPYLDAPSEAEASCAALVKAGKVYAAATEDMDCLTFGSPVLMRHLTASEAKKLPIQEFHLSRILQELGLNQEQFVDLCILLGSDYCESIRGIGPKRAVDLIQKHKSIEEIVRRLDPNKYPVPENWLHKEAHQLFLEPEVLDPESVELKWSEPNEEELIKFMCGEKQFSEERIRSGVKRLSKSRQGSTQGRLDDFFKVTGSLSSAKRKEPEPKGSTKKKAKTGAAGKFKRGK
In short: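 qHTS format: compounds and 10 nM FEN1 incubated 15 min at room temperature before adding 50 nM substrate. Cleavage followed by reads at 0 and 15 min; normalized data fitted to a four-parameter Hill curve.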

[8] = target: M-phase phosphoprotein 8 (Homo sapiens) (UniProt Q99549); assay: qHTS Validation Assay for Inhibitors for MPP8 Chromodomain Interactions with Methylated Histone Tails (AID 488949);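 further: AlphaScreen signal from MPP8 chromodomain bound to biotinylated H3K9me3 peptide; top concentration of the series differs between compounds; on the % scale 0 is the no-effect control and ±100 the full control effect; nearly all actives have a fitted effect of over 55% in size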
Chain of M-phase phosphoprotein 8 (Homo sapiens) (Q99549 whole entry, looked up): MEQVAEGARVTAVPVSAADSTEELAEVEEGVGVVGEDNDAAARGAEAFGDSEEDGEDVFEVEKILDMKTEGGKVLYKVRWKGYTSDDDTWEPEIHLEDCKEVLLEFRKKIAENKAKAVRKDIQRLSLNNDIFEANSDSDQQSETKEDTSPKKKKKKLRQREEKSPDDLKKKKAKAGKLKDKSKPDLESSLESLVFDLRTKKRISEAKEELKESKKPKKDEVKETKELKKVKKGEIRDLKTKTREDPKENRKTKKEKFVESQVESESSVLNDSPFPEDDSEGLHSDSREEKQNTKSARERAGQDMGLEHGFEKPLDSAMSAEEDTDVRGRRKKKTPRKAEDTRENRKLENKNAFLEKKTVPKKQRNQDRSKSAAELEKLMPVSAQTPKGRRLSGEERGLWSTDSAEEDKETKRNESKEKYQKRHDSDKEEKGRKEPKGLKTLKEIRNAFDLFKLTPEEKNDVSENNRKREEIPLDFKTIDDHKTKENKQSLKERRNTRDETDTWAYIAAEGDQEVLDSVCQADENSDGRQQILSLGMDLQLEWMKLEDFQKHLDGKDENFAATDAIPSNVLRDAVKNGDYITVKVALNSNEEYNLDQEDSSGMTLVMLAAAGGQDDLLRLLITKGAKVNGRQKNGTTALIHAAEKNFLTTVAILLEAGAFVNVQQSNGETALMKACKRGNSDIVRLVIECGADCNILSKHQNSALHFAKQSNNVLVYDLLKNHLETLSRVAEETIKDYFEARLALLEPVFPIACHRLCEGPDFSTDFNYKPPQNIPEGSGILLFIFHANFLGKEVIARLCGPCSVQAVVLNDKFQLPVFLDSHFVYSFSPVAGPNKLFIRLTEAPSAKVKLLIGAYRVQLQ
In short: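 Disruption of the preformed MPP8–trimethyl-H3K9 peptide complex (both 50 nM, 30 min, RT) is measured after 30 min compound exposure, using AlphaScreen proximity beads; aurintricarboxylic acid titration serves as plate control.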

[9] = target: Chromobox protein homolog 1 (Homo sapiens) (UniProt P83916); assay: qHTS Validation Assay for Inhibitors of HP1-beta Chromodomain Interactions with Methylated Histone Tails (AID 488953);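 further: loss of AlphaScreen luminescence from HP1-beta binding biotinylated H3K9me3 peptide; series mostly up to about 110 µM; on the % scale 0 is the no-effect control and ±100 the full control effect; nearly all actives have a fitted effect of over 50% in size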
Chain of Chromobox protein homolog 1 (Homo sapiens) (P83916 whole entry, looked up): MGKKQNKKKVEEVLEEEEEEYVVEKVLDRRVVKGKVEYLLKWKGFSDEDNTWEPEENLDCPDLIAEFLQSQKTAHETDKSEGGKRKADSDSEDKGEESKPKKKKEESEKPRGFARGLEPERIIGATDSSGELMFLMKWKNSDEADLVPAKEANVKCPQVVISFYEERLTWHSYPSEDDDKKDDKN
In short: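 AlphaScreen proximity readout: streptavidin donor and Ni-chelate acceptor beads, 10 ug/mL final, 30 min dark, RT. Complex of 50 nM HP1-beta and 50 nM b-H3(1-18)K9me3 formed 30 min, then compound-treated 30 min; PBS pH 7.4/0.01% Tween-20.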

[10] = target: Transient receptor potential cation channel subfamily V member 1 (Homo sapiens) (UniProt Q8NER1); assay: HTS Assay for Compounds that Act as Enhancers of the Vanilloid Receptor 1 (AID 488979); further: 0% is about no effect
Chain of Transient receptor potential cation channel subfamily V member 1 (Homo sapiens) (Q8NER1 whole entry, looked up): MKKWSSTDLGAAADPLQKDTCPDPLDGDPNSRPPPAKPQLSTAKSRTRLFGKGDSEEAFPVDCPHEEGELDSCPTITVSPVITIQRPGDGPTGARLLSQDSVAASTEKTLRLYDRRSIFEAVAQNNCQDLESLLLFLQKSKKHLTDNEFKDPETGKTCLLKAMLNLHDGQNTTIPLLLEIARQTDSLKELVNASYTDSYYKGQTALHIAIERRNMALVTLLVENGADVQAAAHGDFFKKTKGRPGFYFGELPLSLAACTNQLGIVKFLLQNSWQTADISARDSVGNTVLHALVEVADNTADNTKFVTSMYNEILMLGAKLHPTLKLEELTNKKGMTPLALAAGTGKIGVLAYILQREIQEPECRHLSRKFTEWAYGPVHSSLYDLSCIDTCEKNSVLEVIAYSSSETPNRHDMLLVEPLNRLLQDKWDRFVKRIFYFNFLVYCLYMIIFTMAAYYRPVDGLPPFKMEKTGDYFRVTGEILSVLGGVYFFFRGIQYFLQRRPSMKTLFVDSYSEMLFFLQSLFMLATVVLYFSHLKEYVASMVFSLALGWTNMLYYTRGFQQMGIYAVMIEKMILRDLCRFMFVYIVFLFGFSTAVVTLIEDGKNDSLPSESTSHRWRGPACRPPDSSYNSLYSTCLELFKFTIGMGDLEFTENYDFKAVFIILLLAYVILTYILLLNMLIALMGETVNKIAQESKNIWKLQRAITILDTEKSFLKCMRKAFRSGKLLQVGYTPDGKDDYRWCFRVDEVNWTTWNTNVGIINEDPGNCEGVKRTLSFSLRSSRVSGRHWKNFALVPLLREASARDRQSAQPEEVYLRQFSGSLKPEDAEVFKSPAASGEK
In short: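 Calcium influx kinetics via Fluo-8 (480/520 nm) in TRPV1-expressing cells, 2000/well cultured overnight at 35.5C. Compound-alone read 3 min (agonist phase), followed by EC20 capsaicin challenge for 2 min (enhancer phase).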

[11] = target: Thyrotropin receptor (Homo sapiens) (UniProt P16473); assay: qHTS Assay for Antagonists of the Thyroid Stimulating Hormone Receptor (AID 488980); further: series mostly up to about 58 µM; 0% is about no effect
Chain of Thyrotropin receptor (Homo sapiens) (P16473 whole entry, looked up): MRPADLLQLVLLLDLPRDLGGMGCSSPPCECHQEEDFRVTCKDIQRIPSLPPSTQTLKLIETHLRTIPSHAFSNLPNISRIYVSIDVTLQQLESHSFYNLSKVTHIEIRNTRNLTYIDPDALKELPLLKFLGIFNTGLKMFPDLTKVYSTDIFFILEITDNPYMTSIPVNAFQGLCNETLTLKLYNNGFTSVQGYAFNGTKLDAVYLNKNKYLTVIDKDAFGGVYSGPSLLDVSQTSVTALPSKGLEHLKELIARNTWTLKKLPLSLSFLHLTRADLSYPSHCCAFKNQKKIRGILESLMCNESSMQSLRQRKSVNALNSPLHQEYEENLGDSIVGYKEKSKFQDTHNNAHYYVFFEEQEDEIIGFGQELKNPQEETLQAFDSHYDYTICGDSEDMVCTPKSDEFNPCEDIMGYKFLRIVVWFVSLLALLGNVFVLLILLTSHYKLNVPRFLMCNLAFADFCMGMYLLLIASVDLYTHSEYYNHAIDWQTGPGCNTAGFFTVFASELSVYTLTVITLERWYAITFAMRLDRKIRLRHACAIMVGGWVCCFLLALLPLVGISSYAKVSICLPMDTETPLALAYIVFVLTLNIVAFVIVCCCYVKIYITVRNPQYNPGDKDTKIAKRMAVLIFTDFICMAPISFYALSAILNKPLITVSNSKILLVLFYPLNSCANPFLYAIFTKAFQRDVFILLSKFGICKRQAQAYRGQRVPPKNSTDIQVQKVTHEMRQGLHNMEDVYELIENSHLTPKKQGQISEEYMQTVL
In short: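 Cells expressing human TSHR (HEK293) are dispensed in HBSS/HEPES containing 70 uM RO 20-1724, compound is added, then TSH at EC80 (4 nM final). Antibody in lysis buffer follows, 30 minutes at room temperature before HTRF detection.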

[12] = target: D(1A) dopamine receptor (Homo sapiens) (UniProt P21728); assay: HTS Assay for Allosteric Agonists of the Human D1 Dopamine Receptor: Primary Screen for Agonists (AID 488981); further: 0% is about no effect
Chain of D(1A) dopamine receptor (Homo sapiens) (P21728 whole entry, looked up): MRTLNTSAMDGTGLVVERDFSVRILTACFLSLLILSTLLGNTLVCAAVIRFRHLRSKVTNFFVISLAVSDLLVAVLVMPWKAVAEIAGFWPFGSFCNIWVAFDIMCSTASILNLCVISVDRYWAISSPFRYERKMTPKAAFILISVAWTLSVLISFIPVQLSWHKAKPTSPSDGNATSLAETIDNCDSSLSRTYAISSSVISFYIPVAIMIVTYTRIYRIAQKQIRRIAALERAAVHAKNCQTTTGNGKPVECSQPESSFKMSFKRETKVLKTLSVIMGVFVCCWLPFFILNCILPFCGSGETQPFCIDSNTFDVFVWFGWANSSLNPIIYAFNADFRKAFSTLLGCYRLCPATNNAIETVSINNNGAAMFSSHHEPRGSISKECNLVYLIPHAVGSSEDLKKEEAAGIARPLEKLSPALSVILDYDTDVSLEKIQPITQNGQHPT
In short: (§1)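 Calcium flux in an inducible, force-coupled HEK293 Trex D1 line (overnight at 30 C): agonist mode is the 180 s kinetic read after compound; potentiator mode is the following 180 s read after dopamine at EC20.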

[13] = target: D(1A) dopamine receptor (Homo sapiens) (UniProt P21728); assay: HTS Assay for Allosteric Agonists of the Human D1 Dopamine Receptor: Primary Screen for Potentiators (AID 488982); further: 0% is about no effect
In short: as §1

[14] = target: D(1A) dopamine receptor (Homo sapiens) (UniProt P21728); assay: HTS Assay for Allosteric Agonists of the Human D1 Dopamine Receptor: Primary Screen for Antagonists (AID 488983);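 further: calcium flux response to an EC80 dopamine challenge measured with no-wash dye; on the % scale 0 is the no-effect control and ±100 the full control effect; nearly all actives have a fitted effect of over 65% in size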
In short: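 Calcium flux readout, no-wash dye, inducible HEK293 T-REx D1 line (force-coupled). Compound added after 10 s baseline, 180 s kinetic read; then dopamine at EC80, further 180 s read.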

[15] = Validation screen for small molecules that induce genotoxicity in human embryonic kidney (HEK293T) cells expressing luciferase-tagged ELG1 (AID 493106); further: 0% is about no effect
In short: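 qHTS format; 2,000 HEK293T ELG1-luc cells/well; 23 nL compound via pin tool; 16 hr, 37 °C/5% CO2; ONE-Glo, 30 min RT; luminescence read.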

[16] = target: ATPase family AAA domain-containing protein 5 (Homo sapiens) (UniProt Q96QE3); assay: Validation screen for small molecules that inhibit ELG1-dependent DNA repair in human embryonic kidney (HEK293T) cells expressing luciferase-tagged ELG1 (AID 493107);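 further: cells co-treated with the DNA-damaging agent 5-fluorouridine alongside compound; series mostly up to about 46 µM; on the % scale 0 is the no-effect control and ±100 the full control effect; inhibitors lower the ELG1-luciferase luminescence signal; nearly all actives have a fitted effect of over 70% in size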
In short: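 ELG1-luciferase HEK293T reporter; 5-fluorouridine + compound/DMSO, 16 hr, 37 °C, 5% CO2; ONE-Glo 30 min RT; luminescence read, qHTS format.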

[17] = target: Thyrotropin-releasing hormone receptor (Homo sapiens) (UniProt P34981); assay: qHTS for Small Molecule Agonists and Allosteric Enhancers of Human TRH Receptor: Validation Screen for Agonists (AID 493127;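 active means calcium activation more than 3 SD above the typical response in the agonist read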;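 further: intracellular calcium rise by fluo-8 fluorescence before TRH EC20 addition; 0% is about no effect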); conditions: TRH receptor agonist cell assay; at 2 µM; active compounds read high
Chain of Thyrotropin-releasing hormone receptor (Homo sapiens) (P34981 whole entry, looked up): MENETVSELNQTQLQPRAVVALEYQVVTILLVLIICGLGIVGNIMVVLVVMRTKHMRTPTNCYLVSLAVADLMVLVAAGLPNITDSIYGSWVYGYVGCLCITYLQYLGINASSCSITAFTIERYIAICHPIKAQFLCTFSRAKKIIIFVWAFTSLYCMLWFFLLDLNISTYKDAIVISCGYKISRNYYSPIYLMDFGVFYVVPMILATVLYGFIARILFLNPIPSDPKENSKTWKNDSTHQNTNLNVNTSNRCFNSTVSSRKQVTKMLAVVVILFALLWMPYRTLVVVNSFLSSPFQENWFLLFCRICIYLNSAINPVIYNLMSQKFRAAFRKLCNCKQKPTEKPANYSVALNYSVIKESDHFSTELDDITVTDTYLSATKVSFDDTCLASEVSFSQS
In short: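 Read-out: intracellular calcium release measured kinetically by FDSS (fluo-8, ex 480/em 530 nm), 1 reading/s after a 10-cycle baseline. TRHR cells, 2000/well, cultured 18 h at 33.5C, dye-loaded at room temp. Compound-evoked positive calcium signal flags agonists.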

[18] = qHTS for Inhibitors of Cell Surface uPA Generation: Validation Assay (AID 493164);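 further: RAW 264.7 macrophage cells exposed to compound for 18 h; 0% is about no effect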
In short: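 Compounds are titrated over seven points (2.45 nM–38.3 uM final) onto pre-plated RAW 264.7 cells and incubated for 18 h. Retained intracellular ATP, measured with ATP-Lite, indicates blocked lethal factor entry.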

O=[N+]([O-])c1ccc(O[C@@H]2O[C@H](CO)[C@@H](O)[C@H](O)[C@H]2F)c([N+](=O)[O-])c1
inactive: outcome [1] | outcome [2] | Potency [3] | Potency [4] | outcome [5] | Potency [6] | Potency [7] | Potency [8] | Potency [9] | outcome [10] | outcome [11] | outcome [12] | Potency [13] | outcome [14] | outcome [15] | Potency [16] | activation [17] 1.06% | outcome [18]
